KB-V1 MDR tox: kills drug-selected multidrug resistant KB-V1 cells. 400,000 compounds, 3.4% hits. Potency, µM (doses to about 46.1 µM), hits mostly cytotoxic. AID 1347076. KB-V1 MDR cells viability, CellTiter-Glo, 72 h; note: % is set by controls: 0 for no effect and ±100 for the full control effect; nearly all actives have a fitted effect of over 60% in size
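Cytotoxicity via CellTiter-Glo luminescence after 72 h compound exposure at 37 degrees C. Cells: drug-selected KB-V1 line, DMEM phenol-red free plus 10% FBS. Compounds tested at multiple concentrations; normalized data fitted to concentration-effect curves.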
KB-3-1 cytotox: kills parental KB-3-1 adenocarcinoma cells; KB-3-1 viability, CellTiter-Glo ATP luminescence, 72 h; Potency, µM (titrated, usually from 46.1 µM), hits mostly cytotoxic; 400,000 compounds, 1.4% hits; AID 1347075; note: % is set by controls: 0 for no effect and ±100 for the full control effect; nearly all actives have a fitted effect of over 60% in size
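Viability of parental KB-3-1 cells, measured by CellTiter-Glo luminescence, followed a 72 h incubation at 37 °C with pinned compounds in phenol-red-free DMEM containing 10% FBS.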
MCF10A rereplic: induces DNA re-replication in MCF 10a normal breast cells; 350,000 compounds, 2.9% hits; Potency, µM (highest dose often 46.1 µM), for the others: at the highest dose activity, positive = re-replication, usual class: activators; MCF 10A DNA re-replication, Hoechst nuclear intensity, 48 h; note: % of control where 0% means no effect; nearly all actives have a fitted effect of over 50% in size
SW480 rereplic: inducers of DNA re-replication in SW480 colon cancer cells; SW480 DNA re-replication, Hoechst DNA content imaging, 48 h; AID 624297; 340,000 compounds, 1.8% hits; Potency, µM (top dose mostly 46.1 µM), for the others: at the top dose re-replication activation, hits mostly activators; note: % of control where 0% means no effect; nearly all actives have a fitted effect of over 55% in size
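Image-based DNA-content assay: after two days of treatment, nuclei were labelled with the DNA dye Hoechst and imaged, and hits were compounds raising the count of nuclei showing high fluorescence intensity.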
HT1080 IDH1KD tx: HT-1080 IDH1 knockdown cell toxicity (counter line) | Potency, µM (titrated, usually from 46.1 µM), for the others: at the top dose activity, negative = toxicity, most hits filed as cytotoxic | HT-1080 IDH1 knockdown viability, ATP luminescence, 48 h | 360,000 compounds, 2% hits | AID 686971;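 note: 0% = DMSO wells and -100% = cell-free medium wells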
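Using the IDH1-knockdown HT-1080 line run in the same batch and compound series as the NT line, viability after 48 h at 37 °C was determined by CellTiter-Glo luminescence and expressed as % activity.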
HT1080NT lethal: kills 2HG-producing HT-1080-NT fibrosarcoma cells. 360,000 compounds, 1.6% hits. HT-1080-NT fibrosarcoma viability, CellTiter-Glo ATP luminescence, 48 h. Potency, µM (highest dose often 46.1 µM), inactives show at the highest dose activity, negative = less viability, usual class: cytotoxic. AID 686970;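 note: NT is the 2HG producing partner of a matched IDH1 knockdown line; 0% = DMSO-treated cells and -100% = media-only wells without cells; nearly all actives have a fitted effect of over 55% in size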
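HT-1080-NT fibrosarcoma cells (2HG-overproducing), 750 cells/well in RPMI with 5% FBS, dosed after 2 h and incubated 48 h at 37C. CellTiter-Glo luminescence normalized to DMSO and no-cell wells; concentration-response curves fitted and classed.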
The depositor's hits bear a star; i = inactive; u = inconclusive; x = not tested or not shown; [ ] = another dose, or the depositor's remark. A selection: hits, their analogues and other compounds. The true share with any hit is near 7.9%. Calls come from the whole dose curve; as a rule, active = well fitted curve in the direction sought with a large enough effect; inconclusive = small, poorly fitted or top-dose-only effect, or another doubt; inactive = no such curve, though single readings can be large; an effect the other way counts as inactive or inconclusive. Potency is the fitted concentration of half-maximal effect.

SMILES | KB-V1 MDR tox | KB-3-1 cytotox | MCF10A rereplic | SW480 rereplic | HT1080 IDH1KD tx | HT1080NT lethal
CCOc1cc(CNCCSc2nnnn2C)cc(Br)c1OCc1ccccc1F | u | i | u | u | u | u
CC(C)c1nc(SCC(=O)NC2CCCC2)c2c(=O)n(C)c(=O)n(C)c2n1 | i | i | 1% | -12% | 8% | 16%
Cc1ccc(S(=O)(=O)NC(=O)N2CCCC2)cc1 | i | i | -2% | -5% | 9% | 9%
O=C(NCCc1ccccc1)C(=O)NCC(c1ccc2c(c1)OCO2)N1CCOCC1 (configuration not stated) | u | i | x | x | x | x
Cc1ccccc1Cn1nc(C)c(NC(=O)c2noc3c2CCCC3)c1C | 5.2µM* | u | 3% | -1% | u | u
COC(=O)c1ccc(C(=O)NC2CCCc3c2cnn3-c2cc(F)cc(F)c2)nc1 (configuration not stated) | 10µM* | u | 2.9µM* | 6.5µM* | 16µM* | u
Cc1cc(Br)cn2c(Cc3ccsc3)c(-c3ccco3)nc12 | i | i | x | x | 23µM* | 16µM*
Cc1cccc2c(C(=O)N3CCN(c4ccccn4)CC3)cc(-c3cccc(Br)c3)nc12 | u | u | -6% | 16µM* | u | -4%
COc1ccccc1-n1c(SCC(=O)c2ccc(O)cc2O)nc2cc([N+](=O)[O-])ccc21 | 16µM* | i | u | -6% | u | u
Cc1cc(-n2c(C)cc(C(=O)COc3cccnc3[N+](=O)[O-])c2C)no1 | 16µM* | u | 7.3µM* | 8.2µM* | -8% | 0%
COc1ccc(-n2c(C)nnc2SCC(=O)Nc2ccccc2F)cc1 | i | i | -6% | -4% | 8% | -3%
COc1ccc(-n2c(-c3cccc(F)c3)nc3c(cnn3-c3ccc(C)cc3)c2=O)cc1 | u | i | x | x | x | x
CCc1ccc2c(c1)c1nc(C)sc1n2CC(=O)OC | i | i | -7% | -5% | 2% | 2%
CC(C)(C)C1CCc2c(sc(NC(=O)Cn3nnc(-c4ccccc4Cl)n3)c2C#N)C1 (configuration not stated) | i | i | x | x | x | x
O=C(OCC(=O)C12CC3CC(CC(C3)C1)C2)c1ccc(O)cc1O | i | i | u | u | 18µM* | 13µM*
CCOC(=O)c1sc(NC(=O)CSc2nnc(Cc3ccccc3)o2)c(C(=O)OCC)c1C | 7.3µM* | i | 18% | -2% | 6% | -17%
O=C(COc1ccc(F)cc1)Nc1ccc(OCc2cc(=O)n3ccsc3n2)cc1 | i | i | x | x | x | x
O=C(Nc1nc(-c2nc3ccccc3s2)cs1)c1ccc(S(=O)(=O)N2CCOCC2)cc1 | 4.6µM* | u | 22% | 2% | u | u
O=C(NCc1cccs1)c1ccc(CS(=O)Cc2cccc(Cl)c2)o1 (configuration not stated) | i | i | 0% | 3% | 1% | 3%
C=C[C@@H]1c2cc(C)ccc2N(S(=O)(=O)c2ccc(C)cc2)[C@H](c2ccc(C(=O)OC)cc2)C1(C#N)C#N | i | i | x | x | x | x
CC1C(=O)N(Cc2cn(Cc3ccco3)nn2)CCS(=O)(=O)N1Cc1ccc(-c2ccc(F)cc2)cc1 (configuration not stated) | i | i | x | x | 11% | 7%
Cc1ccc2nc(C3CCCCC3)c(Cc3ccsc3)n2c1 | 16µM* | u | x | x | u | -30%
O=C(CNc1ccc2ccccc2c1)NNC1=NCCC1 | i | i | -12% | -5% | 0% | -1%
COc1cc(OC)c(/C=C/c2cc3c4ccccc4ccc3[n+](C)c2)c(OC)c1 | i | 8.2µM* | x | x | x | x
COc1ccc(Nc2ccnc(Nc3ccc(OC)cc3)n2)cc1 | 16µM* | u | 23µM* | u | 21µM* | 23µM*
SMILES | KB-V1 MDR tox | KB-3-1 cytotox | MCF10A rereplic | SW480 rereplic | HT1080 IDH1KD tx | HT1080NT lethal
CNC(=O)CSc1nc2ccccc2c(=O)n1-c1cc(OC)ccc1OC | i | i | 23% | -32% | 7% | -5%
Cc1oc2c(c1C(=O)NCc1cccnc1)C(=O)c1ccccc1C2=O | 2.6µM* | u | u | 19% | 2.6µM* | 4.1µM*
O=C(Nc1ncc2c(n1)-c1ccccc1OC2)c1cccc([N+](=O)[O-])c1 | i | i | 0% | -4% | 2% | 5%
CC1(C(=O)Nc2ccc(F)c(Cl)c2)Cc2c(-c3ccc(C(N)=O)cc3)ccnc2O1 (configuration not stated) | u | i | x | x | 21µM* | u
O=c1[nH]c(-c2ccc(O)cc2)nc2scc(-c3cccs3)c12 | i | i | 7.3µM* | 12% | -1% | 4%
CC(=O)Nc1ccc2ccccc2c1 | i | i | 18% | -13% | 14% | -1%
CCOC(=O)NNc1ccccc1 | i | i | 14% | -19% | 3.7µM* | 4.1µM*
CC(=O)Nc1ccc(N=Cc2c(O)c(C(=O)Nc3ccccc3)cc3ccccc23)cc1 | u | i | 3.7µM* | -5% | u | -28%
NC(Cc1ccc(C(F)(F)F)cc1)c1csc(Nc2cnccn2)n1 (configuration not stated) | i | i | x | x | u | u
O=C(Nc1ccc(S(=O)(=O)NCc2ccccc2)cc1)c1ccc(Br)o1 | i | i | 1% | -3% | -1% | -2%
C=CCOc1ccccc1C(=O)/C=C1/C(=O)Nc2ccccc21 | i | u | 3.7µM* | u | u | u
CC(=O)NC(Cc1cccc(F)c1)C(=O)NC1CCN(c2ncccc2[N+](=O)[O-])CC1 (configuration not stated) | i | i | 2% | -9% | -1% | 2%
O=c1c([N+](=O)[O-])c(O)c2ccccc2n1Cc1ccccc1 | i | i | 6% | -16% | 0% | -3%
O=C(/C=C/c1ccccc1)N1CCN(Cc2cc(=O)n3nc(-c4ccccc4Cl)sc3n2)CC1 | i | i | x | x | x | x
CCN(CC)S(=O)(=O)c1ccc(C)c(NC(=S)N2CCN(Cc3ccc4c(c3)OCO4)CC2)c1 | u | 23µM* | u | -5% | 21µM* | u

High-throughput results from PubChem BioAssay.
